Assay [1] addresses Arylsulfatase A (Homo sapiens) (UniProt P15289). The experiment in a line: qHTS screen for enhancers of Arylsulfatase A (ASA1): LOPAC Validation Assay (AID 720538). Note: potency is the fitted concentration of half-maximal effect. As to conditions: ASA enzyme activity, LOPAC qHTS enhancer assay; series mostly up to 57.5 µM. Put shortly:
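MLD patient fibroblasts (SV40, ASA-I179S), 1536-well; adhere 6 hrs; cpd 48h, 37 degree C, 5% CO2; pNCS 0.5mM final in lysis buffer, 14h RT; stop 1N NaOH final; fluor. Ex525/Em598.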

A short description of assay [2]: qHTS for compounds that reverse cellular toxicity of Amyloid beta (A-beta) peptide in yeast: LOPAC Validation Assay (AID 720559). As to conditions: yeast expressing A-beta; Potency: rescue of growth toxicity; series mostly up to 46.1 µM. Put shortly:
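Medium dispensed, compounds pinned, A-beta yeast suspension added; plates held at 30 C for 48 hr; absorbance measured at 600 nm to gauge growth; values scaled between DMSO and FeCl3/clioquinol (equimolar) controls.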
On the technique in general: qHTS replaces the single test concentration by a dilution series.

The target in assay [3] is DNA polymerase iota (Homo sapiens) (UniProt Q9UNA4). As to the kind of experiment: qHTS for Inhibitors of Polymerase Iota: Confirmatory Assay for Cherry-picked Compounds (AID 720496). Note: potency is the fitted concentration of half-maximal effect. As to conditions: Pol iota primer extension, TAMRA/BHQ fluorescence. An excerpt:
DNA polymerases, such as polymerase iota (Pol iota), are involved in DNA repair. Pol iota specifically plays an important role in translesion synthesis, where the normal high-fidelity DNA polymerases cannot proceed and DNA synthesis stalls. […] Thus, while Pol eta and most likely Pol iota's normal functions are to protect humans against the deleterious consequences of DNA damage, under certain conditions they can have deleterious effects on human health. As a consequence, small molecule inhibitors of Pol iota (identified from a high throughput replication assay) have potential therapeutic applications. A 1536-well format, fluorescence based, high-throughput screen (AID 588590) is developed in collaboration with the National Institute of Child Health & Human Development (NICHD) to screen for inhibitors of the […]. This screen is used to validate the activity of the selected compounds from the primary assay against the […]. Inhibition is the desired outcome for this assay. […]
Three microliters of reagents (buffer in column 3 and 4 as negative control while 10 nM Pol iota in columns 1, 2, and 5-48) were dispensed into a 1536-well black solid-bottom plate. […] The assay plates were initially read after 0 min and again after 10 min of kinetic reaction using the PerkinElmer Viewlux reader equipped with 525 nm excitation and 598 nm emission filters.

The target of assay [4] is DNA polymerase kappa (Homo sapiens) (UniProt Q9UBT6). As to the kind of experiment: qHTS for Inhibitors of Polymerase Kappa: Confirmatory Assay for Cherry-picked Compounds (AID 720501). Note: potency is the fitted concentration of half-maximal effect. The settings on record: purified Pol-kappa, fluorescent strand-displacement substrate. The source says: The processing and repair of DNA inter-strand crosslinks (ICL) in eukaryotic cells are extremely complex, potentially involving multiple DNA repair and damage tolerance pathways, including homologous recombination, nucleotide excision repair, translesion synthesis (TLS), and cell cycle checkpoints. […] A 1536-well format, fluorescence based, high-throughput screen (AID 588579) was developed in collaboration with the Oregon Health & Science University to screen for inhibitors of the Pol-kappa enzyme. This assay was used to validate the activity of the selected compounds from the primary screen against the human Pol-kappa. Inhibition is the desired outcome for this assay. NIH Chemical Genomics Center [NCGC] NIH Molecular Libraries Probe Centers Network [MLPCN] MLPCN Grant: MH094179 Assay Submitter (PI): Stephen Lloyd, Oregon Health & Science University
DNA polymerase kappa (Homo sapiens), sequence (Q9UBT6 whole entry, looked up): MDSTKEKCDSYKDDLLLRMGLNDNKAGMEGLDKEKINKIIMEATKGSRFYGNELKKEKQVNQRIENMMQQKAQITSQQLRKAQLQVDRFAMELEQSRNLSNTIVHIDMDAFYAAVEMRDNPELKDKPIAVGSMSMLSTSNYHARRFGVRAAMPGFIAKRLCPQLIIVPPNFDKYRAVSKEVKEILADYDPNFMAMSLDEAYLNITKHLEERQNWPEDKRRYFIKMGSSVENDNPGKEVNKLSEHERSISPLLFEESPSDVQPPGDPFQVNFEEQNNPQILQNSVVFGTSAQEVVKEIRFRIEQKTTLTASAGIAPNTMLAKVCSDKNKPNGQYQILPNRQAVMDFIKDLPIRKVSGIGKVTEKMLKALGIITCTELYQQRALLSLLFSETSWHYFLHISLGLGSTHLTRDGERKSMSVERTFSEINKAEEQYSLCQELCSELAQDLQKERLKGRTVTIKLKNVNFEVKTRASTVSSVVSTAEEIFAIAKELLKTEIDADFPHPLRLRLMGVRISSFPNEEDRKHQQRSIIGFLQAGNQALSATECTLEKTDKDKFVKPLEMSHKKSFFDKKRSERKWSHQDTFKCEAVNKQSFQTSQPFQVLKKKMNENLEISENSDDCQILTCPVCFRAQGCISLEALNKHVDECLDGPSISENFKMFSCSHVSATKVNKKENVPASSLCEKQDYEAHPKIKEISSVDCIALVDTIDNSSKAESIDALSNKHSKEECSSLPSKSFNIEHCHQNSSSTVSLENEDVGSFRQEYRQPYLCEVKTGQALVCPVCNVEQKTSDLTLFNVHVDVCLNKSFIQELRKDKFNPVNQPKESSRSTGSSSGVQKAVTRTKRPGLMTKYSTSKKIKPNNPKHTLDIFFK
Three microliters of reagents (buffer in column 3 and 4 as negative control and 10 nM Pol-kappa in columns 1, 2, and 5-48) were dispensed into a 1536-well black solid-bottom plate. Compounds (23 nL) were transferred via Kalypsys pin tool equipped with 1536-pin array. […] The assay plates were initially read after 0 min and again after 10 min of kinetic reaction using the PerkinElmer Viewlux reader equipped with 525 nm excitation and 598 nm emission filters.

In assay [5] the target is DNA polymerase eta (Homo sapiens) (UniProt Q9Y253). The experiment in a line: qHTS for Inhibitors of Polymerase Eta: Confirmatory Assay for Cherry-picked Compounds (AID 720502). Note: potency is the fitted concentration of half-maximal effect. The settings on record: Pol eta primer extension, TAMRA/BHQ fluorescence, 10 min. Summed up: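 Strand-displacement fluorescence (525 nm excitation, 598 nm emission) was read kinetically at 0 and 10 min after adding 50 nM final TAMRA-reporter/BHQ-2-template substrate. Beforehand, 10 nM Pol eta had been exposed to compound for 15 min at room temperature.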
DNA polymerase eta (Homo sapiens), sequence (Q9Y253 whole entry, looked up): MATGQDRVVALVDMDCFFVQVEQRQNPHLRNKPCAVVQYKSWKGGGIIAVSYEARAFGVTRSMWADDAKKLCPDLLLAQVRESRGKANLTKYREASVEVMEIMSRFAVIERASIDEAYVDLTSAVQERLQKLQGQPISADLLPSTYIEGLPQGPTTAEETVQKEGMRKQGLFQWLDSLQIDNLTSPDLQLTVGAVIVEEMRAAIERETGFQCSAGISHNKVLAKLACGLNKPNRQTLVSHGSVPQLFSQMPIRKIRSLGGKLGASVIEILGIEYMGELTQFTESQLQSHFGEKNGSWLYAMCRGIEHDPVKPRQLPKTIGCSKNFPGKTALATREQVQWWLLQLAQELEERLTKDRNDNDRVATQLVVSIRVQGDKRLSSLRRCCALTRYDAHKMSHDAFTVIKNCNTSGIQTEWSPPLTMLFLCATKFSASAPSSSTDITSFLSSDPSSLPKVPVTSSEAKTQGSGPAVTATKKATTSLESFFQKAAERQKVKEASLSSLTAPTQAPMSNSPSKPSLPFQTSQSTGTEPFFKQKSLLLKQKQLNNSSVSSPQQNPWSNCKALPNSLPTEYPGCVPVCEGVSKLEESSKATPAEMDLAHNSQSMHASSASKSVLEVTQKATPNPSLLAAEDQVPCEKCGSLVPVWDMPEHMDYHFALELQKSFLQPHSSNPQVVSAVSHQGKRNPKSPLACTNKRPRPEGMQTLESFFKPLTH

Assay [6] has as its target Tyrosine-protein kinase Yes (Homo sapiens) (UniProt P07947). The experiment in a line: qHTS for small molecule inhibitors of Yes1 kinase: Primary Screen (AID 686947). Note: nearly all actives have a fitted effect of over 60% in size. The settings on record: Yes1 kinase biochemical qHTS inhibition; series mostly up to 76.9 µM. Put shortly: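 ADP-Glo luminescence readout; final 4 nM Yes1, 0.1 mM ATP, 0.3 mg/mL poly(E4Y), Tris pH 7.5, MgCl2, DTT, Brij-35. 20 min compound preincubation, 60 min reaction at RT. Normalized to DMSO wells with and without enzyme.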

The nature of assay [7]: qHTS for small molecule inhibitors of Yes1 kinase: Counter Assay (AID 686950).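 Note: no kinase present so only ADP-Glo detection of a fixed ADP amount is tested; luminescence from ADP-Glo reporting ADP in a fixed ATP and ADP mixture.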 As to conditions: series mostly up to 76.9 µM. Summed up: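 Enzyme-free detection counter-screen: compounds preincubated 20 min in buffer, then 0.08 mM ATP plus 0.02 mM ADP added for 60 min at room temperature; ADP-Glo luminescence. Buffer 50 mM Tris pH 7.5, 10 mM MgCl2, 150 mM NaCl; normalized to ATP+ADP and ATP-only controls.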

Several values for one entry are separate records, joined by “and”; a condition that tells them apart may be missing. Identical values can stand only once. Inconclusive results are not listed. The list shows a part of the results. Activity calls are given as the source filed them. Calls come from the whole dose curve; as a rule, active = well fitted curve in the direction sought with a large enough effect; inconclusive = small, poorly fitted or top-dose-only effect, or another doubt; inactive = no such curve, though single readings can be large; an effect the other way counts as inactive or inconclusive.

This note sets out measurements from PubChem BioAssay (NCATS).

Arylsulfatase A (Homo sapiens), sequence (P15289 whole entry, looked up): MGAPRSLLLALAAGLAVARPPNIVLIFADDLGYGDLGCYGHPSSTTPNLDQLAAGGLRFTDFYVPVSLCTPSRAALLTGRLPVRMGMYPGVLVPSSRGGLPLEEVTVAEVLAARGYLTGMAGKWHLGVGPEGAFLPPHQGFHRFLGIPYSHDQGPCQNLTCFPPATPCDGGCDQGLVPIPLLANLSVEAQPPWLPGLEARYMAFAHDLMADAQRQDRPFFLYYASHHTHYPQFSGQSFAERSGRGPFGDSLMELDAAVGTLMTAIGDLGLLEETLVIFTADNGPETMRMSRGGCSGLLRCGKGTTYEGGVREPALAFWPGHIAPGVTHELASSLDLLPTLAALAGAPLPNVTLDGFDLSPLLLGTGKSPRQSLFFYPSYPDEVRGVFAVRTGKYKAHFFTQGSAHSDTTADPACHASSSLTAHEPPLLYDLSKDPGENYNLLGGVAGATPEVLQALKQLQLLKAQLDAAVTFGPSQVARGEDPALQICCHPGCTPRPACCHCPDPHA
Tyrosine-protein kinase Yes (Homo sapiens), sequence (P07947 whole entry, looked up): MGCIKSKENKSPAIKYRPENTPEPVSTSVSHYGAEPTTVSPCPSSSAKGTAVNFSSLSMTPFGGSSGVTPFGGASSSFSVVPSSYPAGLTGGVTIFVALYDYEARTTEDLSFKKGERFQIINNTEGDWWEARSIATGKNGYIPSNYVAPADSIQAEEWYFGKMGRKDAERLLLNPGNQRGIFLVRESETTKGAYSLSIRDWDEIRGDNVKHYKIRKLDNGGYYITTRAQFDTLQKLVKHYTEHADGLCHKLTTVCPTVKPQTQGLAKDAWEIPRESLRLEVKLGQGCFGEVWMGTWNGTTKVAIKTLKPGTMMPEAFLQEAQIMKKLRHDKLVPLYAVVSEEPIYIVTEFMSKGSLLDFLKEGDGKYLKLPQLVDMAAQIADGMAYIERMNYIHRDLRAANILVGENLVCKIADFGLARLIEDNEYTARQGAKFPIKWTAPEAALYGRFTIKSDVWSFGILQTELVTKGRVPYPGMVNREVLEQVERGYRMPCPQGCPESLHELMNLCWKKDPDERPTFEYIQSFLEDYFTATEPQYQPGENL
DNA polymerase iota (Homo sapiens), sequence (Q9UNA4 whole entry, looked up): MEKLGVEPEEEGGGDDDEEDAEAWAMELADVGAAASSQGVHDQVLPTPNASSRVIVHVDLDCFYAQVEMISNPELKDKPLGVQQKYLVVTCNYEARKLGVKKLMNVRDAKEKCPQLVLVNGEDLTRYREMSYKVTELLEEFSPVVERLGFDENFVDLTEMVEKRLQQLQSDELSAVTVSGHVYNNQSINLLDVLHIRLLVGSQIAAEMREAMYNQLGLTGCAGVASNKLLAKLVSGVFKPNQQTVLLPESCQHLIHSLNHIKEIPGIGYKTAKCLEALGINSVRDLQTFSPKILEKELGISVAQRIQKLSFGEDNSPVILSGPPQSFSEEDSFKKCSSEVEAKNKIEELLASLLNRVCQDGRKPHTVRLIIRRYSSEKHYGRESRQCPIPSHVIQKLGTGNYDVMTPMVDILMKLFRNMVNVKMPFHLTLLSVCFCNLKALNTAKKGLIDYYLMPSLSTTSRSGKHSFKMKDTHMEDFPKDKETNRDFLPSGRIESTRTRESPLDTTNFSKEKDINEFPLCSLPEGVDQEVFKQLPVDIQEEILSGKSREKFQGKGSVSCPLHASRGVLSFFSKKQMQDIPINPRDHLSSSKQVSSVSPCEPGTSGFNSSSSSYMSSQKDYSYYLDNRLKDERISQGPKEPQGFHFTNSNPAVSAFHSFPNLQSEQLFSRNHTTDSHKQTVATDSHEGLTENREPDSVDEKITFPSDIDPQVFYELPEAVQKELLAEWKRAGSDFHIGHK

Regarding `OC[C@H]1O[C@@H](n2cnc3c(NC4CCCCC4)ncnc32)[C@H](O)[C@@H]1O`, the Potency entry in assay [1] and in assay [2] was “inactive” in each case.

Take `CO/N=C(\C(=O)N[C@@H]1C(=O)N2C(C(=O)O)=C(COC(C)=O)CS[C@H]12)c1csc(N)n1` (stereo in doubt): the Potency in assay [3] was 18.9 µM (active); in assay [4] it was 9.47 µM (active) and 8.44 µM (active); in assay [5] it was 15.1 µM (active) and 19 µM (active) and 8.49 µM (active).

Turning to `Nc1nc(Cl)nc2c1ncn2[C@@H]1O[C@H](CO)[C@@H](O)[C@H]1O`, the Potency result in assay [1] and in assay [2] was “inactive” each time.

Regarding `COc1cc2c(CCNC(C)=O)c[nH]c2cc1Cl`, the Potency result in assay [1] and in assay [2] was “inactive” throughout.

Consider `COc1ccccc1N1CCN(CCN(C(=O)c2ccc(I)cc2)c2ccccn2)CC1`, for which the Potency entry in assay [1] and in assay [2] was “inactive” in each case.

Consider `CCCCCC(O)c1cccc(OCc2ccc3ccccc3n2)c1` (stereo not given), for which the Potency entry in assay [1] and in assay [2] was “inactive” in each case.

`C[N+](C)(C)CCOP(=O)(O)OP(=O)([O-])OC[C@H]1O[C@@H](n2ccc(N)nc2=O)[C@H](O)[C@@H]1O`: the Potency entry in assay [1] and in assay [2] was “inactive” each time.

With `COc1ccc(NC(=O)/C=C/c2ccc(Cl)cc2)cc1`, the Potency result in assay [1] and in assay [2] was “inactive” each time.

Turning to `C[C@@H](NC(=O)/C(C#N)=C/c1ccc(O)c(O)c1)c1ccccc1`, the Potency entry in assay [1] and in assay [2] was “inactive” in each case.

Consider `CN1CC(=O)N/C1=N/C(=O)Nc1cccc(Cl)c1`, for which the call in assay [6] and in assay [7] was inactive. The Potency result in assay [2] is “inactive”.

`CCOC(=O)N1CCN(/[N+]([O-])=N/Oc2ccc([N+](=O)[O-])cc2[N+](=O)[O-])CC1`: the Potency entry in assay [1] and in assay [2] was “inactive” throughout.

Take `COc1ccc(/C=C/C(=O)Nc2ccccc2C(=O)O)cc1OC`: in assay [1], the Potency was 6.75 µM (active). Moreover, in assay [2], the Potency result is “inactive”.

As to `Nc1nc(SCc2ccc([N+](=O)[O-])cc2)c2ncn([C@@H]3O[C@H](CO)[C@@H](O)[C@H]3O)c2n1`, the Potency entry in assay [1] and in assay [2] was “inactive” in each case.

Consider `CCCCCCCCCCCCCCCC(=O)NCC(COP(=O)([O-])OCC[N+](C)(C)C)OCC` (stereo not given), for which the Potency result in assay [1] and in assay [2] was “inactive” in each case.

Turning to `CO/S(=N\S(=O)(=O)c1ccc(Cl)cc1)c1ccc([N+](=O)[O-])cc1` (stereo not given), the Potency result in assay [1] and in assay [2] was “inactive” in each case.

On to `N#C/C(=C\c1c[nH]c2ccccc12)C(=O)c1ccc(O)c(O)c1`, for which the Potency entry in assay [1] and in assay [2] was “inactive” in each case.

With `O=c1[nH]c2cc(C(F)(F)F)ccc2n1-c1cc(C(F)(F)F)ccc1O`, the Potency result in assay [1] and in assay [2] was “inactive” each time.

As to `Cc1cc2c(cc1Cl)N(C(=O)Nc1ccc(Oc3cccnc3C)nc1)CC2`, the Potency entry in assay [1] and in assay [2] was “inactive” each time.

On to `OC[C@H]1O[C@@H](n2cnc3c(NC4CCCC4)ncnc32)[C@H](O)[C@@H]1O`, for which the Potency result in assay [1] and in assay [2] was “inactive” in each case.

With `NCCNC(=O)c1ncsc1-c1cccc(F)c1`, the Potency entry in assay [1] and in assay [2] was “inactive” throughout.

For `COc1ccccc1N1CCN(CCCCNS(=O)(=O)c2cccc3c(N(C)C)cccc23)CC1`, the Potency result in assay [1] and in assay [2] was “inactive” each time.

As for `O=c1[nH]c2cc([N+](=O)[O-])c([N+](=O)[O-])cc2[nH]c1=O`, the Potency in assay [1] is 8.49 µM (active). Besides, in assay [2], the Potency result is “inactive”.

As for `O=C1NC(=O)/C(=C/c2ccc3nccnc3c2)S1`, the Potency result in assay [1] and in assay [2] was “inactive” each time.

As to `C#CCN1C(C)=C(C(=O)OC)C(c2cccc([N+](=O)[O-])c2)C(C(=O)OCC)=C1C` (stereo not given), the Potency entry in assay [1] and in assay [2] was “inactive” throughout.
